Compounds with a hit are over-represented: about 2.1% of the library has one in this group of screens.
ERAP1 HTS inh = human ERAP1 aminopeptidase inhibitors, primary screen, biochemical, single point, plate reader; 0.15% of 340,000 active; recombinant ERAP1, Leu-AMC fluorescence, 60 min; Endoplasmic reticulum aminopeptidase 1 (Homo sapiens), Q9NZ08; inhibition, % at 10.7 µM; AID 652197, 2013;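 active = mean replicate inhibition of at least 30%, or all replicates individually reaching that 30% level; inactive = mean below 30% and not every replicate reaching it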;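 note: 0% = neutral control wells and 100% = L-leucinethiol positive control wells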
ARNT TACC3 PPI = disruptors of ARNT/TACC3 protein interaction, primary screen, biochemical, AlphaScreen, single concentration; AlphaScreen His-ARNT PAS-B/GST-TACC3 binding, luminescence; TACC3 fragment carries E629A point mutation; Transforming acidic coiled-coil-containing protein 3 (Homo sapiens), Q9Y6A5; 0.66% of 390,000 active; inhibition, % at 9.99 µM;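 active = mean inhibition of replicates at least 50% and at least half of replicates each reaching 50%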;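 note: 0% = complete ARNT plus TACC3 wells and 100% = ARNT alone without TACC3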
PvdQ acylase = P. aeruginosa PvdQ acylase inhibitors, primary screen, biochemical, fluorescence, plate reader and imaging, single point. PvdQ acylase [Pseudomonas aeruginosa LESB58]. 0.063% of 340,000 active. inhibition, % at 10 µM. purified PvdQ acylase; in the data active = inhibition above about 30%, passing the limit was not always enough;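 note: 0% = vehicle neutral wells and 100% = reference inhibitor wells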
F508del corr = F508del CFTR correction, initial screen, CFBE line, single point | AID 720511, 2013 | CFBE cells, YFP halide quenching; stimulated with forskolin plus potentiator P3; % fluorescence drop versus neutral controls | activity (quench increase), % at 7.58 µM | 0.36% of 350,000 active;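 active = mean added fluorescence quench of at least 8% versus neutral control, with both replicates also reaching 8%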;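 note: cells transiently co-express mutant CFTR-F508del with the halide-sensitive YFP; corrector assay measuring rescue of mutant channel to the surface after 24 h compound exposure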
rRNA inh HTS = reduced GFP signal of wild-type E. coli, primary screen, bacterial rRNA inhibitor project, GFP/RFP fluorescence, OD600, single point. E. coli WT GFP vs humanized-ribosome RFP mutants, 24 h; active compounds read low; DMSO median 0, no signal -100. GFP signal change (wild-type ribosome), % (no concentration beside the values). 1.6% of 350,000 active;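 active = significant combined selectivity score with lowered wild-type GFP, culture density cut under 30%, mutant RFP and density less affected; inactive = any of these conditions unmet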
ARNT Alpha ctr-1 = AlphaScreen signal interference compounds, dose response, artefact control for ARNT-TACC3 interaction inhibitor project, biochemical, luminescence, cherry-pick; shares compounds with ARNT TACC3 PPI; His-ARNT PASB-GST AlphaScreen artifact counter-screen; AC50, µM (doses to about 68 µM), without a hit: at the top dose activity change, negative = signal decrease; 50% of 1,200 active;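 active = every separate test run was called active for a drop in luminescence, with AC50 within twice the top valid dose, actives reach about 71 µM in these data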
ARNT Alpha ctr-2 = AlphaScreen signal interference by compounds, dose response, artefact control for ARNT/TACC3 disruptor project, biochemical, dual-tagged ARNT, dry powder; AC50, µM; AID 720564, 2013; Dual-tagged His-ARNT PASB-GST AlphaScreen artifact counter-screen; shares compounds with ARNT TACC3 PPI; 70% of 45 active;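 active = luminescence drop, with half-maximal potency fitted within twice the sample's top valid dose, cut at about 70 µM in these data; inactive = the rest, including signal moving the wrong way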
* = called active by the depositor; · = no result given; [ ] = another dose, or the depositor's remark.

SMILES	ERAP1 HTS inh	ARNT TACC3 PPI	PvdQ acylase	F508del corr	rRNA inh HTS	ARNT Alpha ctr-1	others
C[C@H](CO)N1C[C@H](C)[C@H](CN(C)S(=O)(=O)c2ccc(F)cc2)Oc2ccc(NC(=O)Cn3cnnn3)cc2C1=O	4	-1	·	3	5	·
O=C(C[C@@H]1C[C@H]2c3cc(NC(=O)c4ccc5c(c4)OCO5)ccc3O[C@H]2[C@H](CO)O1)NCCc1ccccc1	-2	2	·	-4	-3	·
Cc1ccccc1Oc1nc(-c2ccccn2)nc2ccccc12	·	51*	-11	1	-30	-21%
Cc1cc(SCC(=O)Nc2ccc(O)cc2)n2nc(C)c(-c3ccccc3)c2n1	0	2	-11	0	-20	·
Cc1ccccc1-c1cnc2c(c1)C(=O)N([C@@H](C)CO)C[C@@H](C)[C@H](CN(C)C(=O)c1ccc(F)cc1)O2	2	-3	·	5	-7	·
Cc1cc(=O)n(-c2ccc(O)cc2)[nH]1	·	15*	-1	·	·	-10%
O=c1c2ccccc2nc(COc2ccccc2)n1/N=C/c1c[nH]c2ccccc12	1	9	-8	·	5	·
O=S(=O)(c1ccccc1)N1C[C@H]2[C@@H](c3ccccc31)[C@@H](CO)N2Cc1ccccn1	3	27*	·	-1	-3	-31%[42 µM]
CN(C)CCNC(=O)c1cc(-c2ccccc2)on1	·	·	·	·	·	-1%[38 µM]
CCn1c(=O)c(C(=O)Nn2c(C)nc3ccccc3c2=O)c(O)c2ccccc21	·	8	-8	·	·	·
COc1cc(CNCc2ccccn2)ccc1OCc1ccc(Cl)cc1Cl	·	55*	2	·	·	-39%
COc1ccc2nc(-c3ccccn3)[nH]c2c1	0	40*	-14	1	-1	-7%
CO[C@H]1CN(C)C(=O)c2ccc(NC(C)=O)cc2OC[C@H](C)N(Cc2cncnc2)C[C@@H]1C	·	·	·	·	2	·
N#Cc1ccc(C(=O)Nc2nnc(-c3ccco3)o2)cc1	0	40*	-8	-1	-25	-38%
CC(=O)Nc1cccc(C(=O)O)n1	0	59*	-8	-1	16	-20%
CNC[C@@H]1OCCCC[C@@H](C)Oc2ccc(NS(=O)(=O)c3ccccc3)cc2C(=O)N([C@@H](C)CO)C[C@H]1C	-4	4	·	0	5	·
COc1ccc(C(=O)c2ccc(OC)c(OC)c2)cc1OC	·	-5	-11	·	·	·
CC1CCN(S(=O)(=O)c2ccc(C(=O)Nc3nnc(-c4ccco4)o3)cc2)CC1	-1	31	10	4	-35	·	ARNT Alpha ctr-2=>136
Cc1noc(C)c1NC(=O)N(C)C[C@@H]1OCCCC[C@H](C)Oc2ccc(NS(=O)(=O)c3ccccc3)cc2C(=O)N([C@@H](C)CO)C[C@@H]1C	-2	1	·	0	-1	·
CO[C@H]1CN(C)C(=O)c2ccc(NS(C)(=O)=O)cc2OC[C@H](C)N(C(=O)C2CCCCC2)C[C@@H]1C	0	9	·	-2	5	·
O=C(c1cc(-c2ccccc2)on1)N1CCN(c2ccncc2)CC1	·	·	·	·	·	-7%[38 µM]
C[C@@H]1CN([C@@H](C)CO)C(=O)c2cc(C#CCN(C)C)cnc2O[C@@H]1CN(C)C(=O)NC1CCCCC1	-2	·	·	·	6	·
CCOc1cc(CNCc2ccccn2)cc(Cl)c1OC	-3	53*	3	-2	8	-30%
